Compound activity as filed in PubChem BioAssay.
Insulin prom inh = TRM-6 insulin promoter activity inhibition | TRM-6 cells (human fetal islet line), insulin promoter-eGFP reporter, imaging; reporter expression induced with tamoxifen | inhibition, % at 2 µM | hit rate 0.9% among 130,000;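 active = inhibition above the mean plus 3 SD, with well images judged a real hit on visual review, cut at about 60% in these data, passing the limit was not always enough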
L major viab = reduces viability of Leishmania major promastigotes; inhibition, % at 10 µM; resazurin fluorescence viability; hit rate 9% among 200,000; in the data active = inhibition above about 50%;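 also: promastigotes grown with compound for 44 hours at 28 °C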
Ins promoter up = MIN6 insulin promoter up-regulation; z-score at 5 µM; AID 1625; MIN6 insulin promoter-GFP reporter, high-content imaging; stronger effect = higher value; hit rate 0.3% among 190,000;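 active = z-score above 3 at 5 µM with at least 500 cells counted in the well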
ROMK primary = human ROMK K+ channel modulation, primary screen; B-score at 10 µM; hit rate 2% among 130,000; Tet-inducible ROMK, thallium flux fluorescence; actives lie on both sides; P48048;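 active = signal ratio slope over the read window, or its plate-corrected B-score, at least 3 SD from the plate mean, either direction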;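 also: B-score of the F/F0 ratio slope over 7 to 12 s after thallium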
WT yeast gro inh = growth inhibition of WT yeast, mitochondrial fusion screen; hit rate 2.1% among 190,000; inhibition, % at 10 µM; AID 1362; mitochondrial fusion phenotypic screen, WT strain; in the data active = inhibition above about 58%; tested in S. cerevisiae
Cl transport mod = KCC2 (human) Cl- transport modulation | hit rate 2.2% among 190,000 | B-score of Tl+ flux slope (higher = more flux/activation; lower = inhibition) at 10 µM | Q9H2X9 | KCC2 cells, thallium flux FluoZin-2 fluorescence;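 active = thallium flux slope and its plate-corrected score both differing from the plate sample mean at a set confidence after two filtering rounds, in either direction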;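 also: slope of fluorescence scaled to starting intensity during 10 to 20 s after thallium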
Target sequence (Q9H2X9 whole entry, looked up): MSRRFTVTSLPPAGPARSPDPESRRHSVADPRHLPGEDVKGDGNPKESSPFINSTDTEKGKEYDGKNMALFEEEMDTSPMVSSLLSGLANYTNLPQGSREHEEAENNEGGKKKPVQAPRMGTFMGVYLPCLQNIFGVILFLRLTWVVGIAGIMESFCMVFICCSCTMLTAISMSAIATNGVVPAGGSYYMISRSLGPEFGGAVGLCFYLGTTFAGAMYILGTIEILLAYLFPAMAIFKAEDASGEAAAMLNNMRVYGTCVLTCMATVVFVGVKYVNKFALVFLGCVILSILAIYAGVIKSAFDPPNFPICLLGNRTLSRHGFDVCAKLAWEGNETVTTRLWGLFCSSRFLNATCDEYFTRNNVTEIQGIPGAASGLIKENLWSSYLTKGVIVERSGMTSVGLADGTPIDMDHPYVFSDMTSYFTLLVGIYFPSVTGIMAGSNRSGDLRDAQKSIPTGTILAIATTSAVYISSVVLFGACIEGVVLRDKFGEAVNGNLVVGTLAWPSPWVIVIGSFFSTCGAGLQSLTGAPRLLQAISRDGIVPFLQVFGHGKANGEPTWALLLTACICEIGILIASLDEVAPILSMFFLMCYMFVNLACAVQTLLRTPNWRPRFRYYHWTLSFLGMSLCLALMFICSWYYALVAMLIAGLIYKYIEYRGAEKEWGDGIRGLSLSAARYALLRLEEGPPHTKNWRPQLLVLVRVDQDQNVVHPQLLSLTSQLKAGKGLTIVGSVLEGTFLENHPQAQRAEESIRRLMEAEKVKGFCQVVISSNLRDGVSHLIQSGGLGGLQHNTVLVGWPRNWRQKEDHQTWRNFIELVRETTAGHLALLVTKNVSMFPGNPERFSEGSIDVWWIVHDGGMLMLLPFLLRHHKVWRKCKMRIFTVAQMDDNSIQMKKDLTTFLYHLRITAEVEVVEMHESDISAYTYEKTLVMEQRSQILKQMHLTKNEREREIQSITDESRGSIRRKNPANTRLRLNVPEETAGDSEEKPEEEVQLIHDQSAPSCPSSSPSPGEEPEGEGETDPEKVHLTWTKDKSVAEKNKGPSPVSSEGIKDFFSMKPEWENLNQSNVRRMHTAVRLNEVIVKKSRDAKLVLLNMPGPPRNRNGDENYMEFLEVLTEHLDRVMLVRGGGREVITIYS
Each line names hits and unclear results; the compound was inactive in the other large screens. An excerpt weighted towards active compounds, which were near 12% of everything screened.

CSc1ccccc1NC(=O)CN1CC(C)OC(C)C1 (stereo not drawn)	none (no result: Insulin prom inh)
COc1ccc(C(F)(F)F)cc1N/C=C/c1nnnn1-c1ccc2ccccc2c1	none (no result: Insulin prom inh, L major viab, WT yeast gro inh)
Oc1ccc(C=Nc2ccccc2-c2nc3ccccc3[nH]2)cc1	none (no result: Insulin prom inh, ROMK primary)
COC(=O)C1=C(N)Oc2cc(C)n(Cc3cccnc3)c(=O)c2C1c1ccccc1OC (stereo not drawn)	none (no result: ROMK primary)
CCN(CC)S(=O)(=O)c1ccc(Cl)c(C(=O)Nc2cc(C)nn2-c2ccccc2)c1	L major viab 64.9 (no result: ROMK primary)
CCCCN(C)C(=O)CC(NS(=O)(=O)c1ccc(NC(C)=O)cc1)C(C)C (stereo not drawn)	L major viab 50.2
Cc1cccc(C)c1OCC(O)CN1CCC(CN2C(=O)c3cccc4cccc(c34)C2=O)CC1 (stereo not drawn)	L major viab 93 (no result: ROMK primary)
CCCC(=O)Nc1ccc(C(=O)N/N=C/c2ccc([N+](=O)[O-])o2)cc1	L major viab 99 (no result: ROMK primary)
O=c1[nH]c2cc([N+](=O)[O-])c([N+](=O)[O-])cc2[nH]c1=O	none (no result: Insulin prom inh)
COc1ccc(CN(Cc2cccnc2)C(=S)NCCc2ccccc2)cc1OC	L major viab 100 (no result: Ins promoter up, ROMK primary)
COc1ccccc1CNC(=O)C1CCCN1S(=O)(=O)c1cccc2cccnc12 (stereo not drawn)	none (no result: Insulin prom inh, ROMK primary, Cl transport mod)
Cc1nnc(NC(=O)c2cccc(NC(=O)C(C)C)c2)s1	none (no result: ROMK primary)
CCn1c2ccccc2c2cc(N)ccc21	L major viab 78.3 (no result: ROMK primary)
Cc1cc(Cl)c(S(=O)(=O)N2CCCC2)cc1OCC(N)=O	none (no result: Insulin prom inh)
COc1cccc(C(=O)N2N=C(c3ccccc3)CC2(O)C(F)(F)F)c1 (stereo not drawn)	none
O=c1c2c3c(sc2[nH]c(=S)n1Cc1ccco1)CCC3	ROMK primary -5.52, Cl transport mod 77.6 (no result: Insulin prom inh, L major viab, WT yeast gro inh)
O=[N+]([O-])c1ccc(Nc2ccccc2F)nc1	none (no result: Insulin prom inh)
CCC(=O)c1ccc(/C=C/c2nc3ccccc3n2C)o1	none (no result: Insulin prom inh, Ins promoter up)
Cc1c(-n2c(-c3ccccc3)nc3ccccc3c2=O)c(=O)n(-c2ccccc2)n1C	none
COc1ccc2nc(NC(=O)c3cccc(S(=O)(=O)N4CCOCC4)c3)sc2c1	Insulin prom inh 74 (no result: ROMK primary)
COCCNCCCCOc1ccccc1-c1ccccc1	L major viab 51.7
CN1/C(=C\C=[N+](C)c2ccccc2)C(C)(C)c2ccccc21	L major viab 100 (no result: Ins promoter up, ROMK primary, Cl transport mod)
COC(=O)c1c(NC(=O)CSc2nnc3ccccn23)sc2c1CCC2	L major viab 55.5
O=C(Nc1ccc(Cl)cc1)N1CCSc2ccccc21	L major viab 90.3 (no result: ROMK primary)
Cc1cc(C)n(-c2nc(NC(C)(C)C)nc(NC(C)(C)C)n2)n1	none (no result: ROMK primary)
O=C(CCCn1c(=S)[nH]c2ccccc2c1=O)N1CCCCC1	none (no result: ROMK primary)
CN1CCC(N(C)C(=S)NC(=O)C23CC4CC(CC(C4)C2)C3)CC1	none (no result: Insulin prom inh, ROMK primary)
O=C(Nc1ccc(Cl)c(Cl)c1)N(Cc1cccnc1)Cc1ccco1	L major viab 99.7 (no result: Insulin prom inh, Cl transport mod)
Cc1ccc(CCNC(=O)NC(C)(C)C)cc1	Insulin prom inh inconclusive (no result: ROMK primary)
CC(=O)Oc1ccc2ccccc2c1C(NC(=O)C(C)C)c1cccc([N+](=O)[O-])c1 (stereo not drawn)	L major viab 99
COc1ccc(Cl)cc1NC(=O)NC1CCCCC1	L major viab 99.8 (no result: Ins promoter up)
O=C(Cn1nnc2ccccc2c1=O)NCCc1ccc(Cl)cc1Cl	none (no result: Insulin prom inh, ROMK primary)
COc1ccc(-c2nc(-c3ccc4c(c3)OCO4)[nH]c2-c2ccc(OC)cc2)cc1	L major viab 90.2
COc1ccccc1N1CCN(C(=S)Nc2ccc(S(=O)(=O)N3CCOCC3)cc2)CC1	L major viab 71 (no result: Insulin prom inh)
C/C(C/C(C)=C1/SC(=S)NC1=O)=C1\SC(=S)NC1=O	none
Cc1ccc(NC(=O)c2cc(N3C(=O)C=CC3=O)ccc2N2CCOCC2)cc1Cl	WT yeast gro inh 66
Cc1nn(C(=O)c2ccco2)c(C)c1Sc1ccc([N+](=O)[O-])cc1	none (no result: Insulin prom inh, ROMK primary)
CCOC(=O)c1cc(-c2ccccc2)n(CC(=O)Nc2ccc(OC)cc2)c1C	L major viab 51
CN1CCN(c2ncnc3c2c(-c2ccccc2)cn3-c2ccc(F)cc2)CC1	L major viab 58
CCCc1cc(=O)[nH]c(SCC(=O)c2c(N)n(C)c(=O)n(C)c2=O)n1	none (no result: Insulin prom inh, Cl transport mod)
COc1ccc(OCC(O)CN2CCN(c3ccccc3)CC2)cc1 (stereo not drawn)	none (no result: Insulin prom inh)
COc1ccc(S(=O)(=O)Cc2ccc(C(=O)NCCc3ccc(S(N)(=O)=O)cc3)o2)cc1	none (no result: Insulin prom inh, ROMK primary)
CCOC(=O)c1sc(NC(=O)/C=C/c2ccc(F)cc2)nc1C	none (no result: Insulin prom inh)
Cc1ccc(NC2=NC(C(=O)Nc3ccc(C)c(C)c3)CC(=O)N2)cc1 (stereo not drawn)	none
